Test [1] can be described thus: APR_HepG2_CellCycleArrest_1hr: Apredica 1-hour HepG2 Assay for Cell Cycle Arrest (AID 2282666). The following applies: high-content imaging, actives raise or lower the signal. The gist of the method: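 Cell cycle arrest scored from nuclear DNA content (Hoechst 33342) using high-content imaging of fixed HepG2 cells after 1 h treatment across 0.39–200 uM, in duplicate. Gain or loss fitted relative to 0.5% DMSO.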

The nature of test [2]: APR_HepG2_CellLoss_1hr: Apredica 1-hour HepG2 Assay for Cell Loss (AID 2282668).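 Note: curves fitted both ways against DMSO so gain or loss of cells counts.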 The following applies: high-content imaging. The method in brief:
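Cell number comes from high-content imaging of Hoechst-labelled nuclei in fixed HepG2 cells. Cells were exposed for 1 h to ten concentrations from 0.39 to 200 uM in 0.5% DMSO. Gain or loss was fitted against DMSO controls.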

The nature of test [3]: APR_HepG2_NuclearSize_1hr: Apredica 1-hour HepG2 Assay for Nuclear Size (AID 2282670). The following applies: high-content imaging, actives raise or lower the signal. The method in brief: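 Nuclear size measured by high-content imaging of Hoechst 33342 nuclear stain after formaldehyde fixation; human HepG2 line exposed 1 hr to compounds at 0.39–200 uM in 0.5% DMSO, with bidirectional curve fitting relative to DMSO.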

Test [4] can be described thus: APR_HepG2_P-H2AX_1hr: Apredica 1-hour HepG2 Assay for H2AX Phosphorylation (AID 2282673). The note with it: high-content imaging, actives raise or lower the signal. The gist of the method:
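Phospho-H2A.x immunofluorescence (1:200, FITC secondary) plus Hoechst nuclear stain, quantified by high-content imaging in HepG2 after 1 hr compound exposure. Ten concentrations, 0.39 to 200 uM, in duplicate with 0.5% DMSO; fit both directions against DMSO.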

Test [5] can be described thus: APR_HepG2_MitoMass_1hr: Apredica 1-hour HepG2 Assay for Mitochondrial Mass (AID 2282674). The note with it: high-content imaging, actives raise or lower the signal. The gist of the method: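 Mitochondrial mass is taken from MitoTracker Red CMXRos (250 nM, 30 min, pre-fixation) fluorescence imaged at 20x in HepG2 cells. Exposure lasted 1 hr across ten concentrations, 0.39 to 200 uM, 0.5% DMSO; DMSO baseline, bidirectional fitting.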

Test [6] can be described thus: APR_HepG2_MitoMembPot_1hr: Apredica 1-hour HepG2 Assay for Mitochondrial Membrane Potential (AID 2282675). The note with it: imaging, actives raise or lower the signal. The gist of the method: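 Mitochondrial membrane potential read as MitoTracker Red CMXRos intensity by automated imaging of fixed HepG2 cells. Dye at 250 nM for 30 min pre-fixation; compounds 0.39 to 200 uM for 1 hour, duplicate wells, 0.5% DMSO.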

Test [7] is described as follows: APR_HepG2_CellCycleArrest_24hr: Apredica 24-hour HepG2 Assay for Cell Cycle Arrest (AID 2282905).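 Note: cell cycle arrest scored as ratio of 2N to 4N nuclear DNA content.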 The note with it: imaging, actives raise or lower the signal. The method in brief: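 Step one: dose HepG2 with test compounds, 0.39–200 uM, 0.5% DMSO, 24 hr. Step two: fix, permeabilize, stain nuclei with Hoechst 33342. Step three: image six fields per well at 20x, quantify DNA content, fit bidirectionally relative to DMSO.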

A short description of test [8]: APR_HepG2_StressKinase_1hr: Apredica 1-hour HepG2 Assay for Stress Kinase (AID 2282906). The note with it: HepG2 stress kinase (phospho-c-Jun) imaging, actives raise or lower the signal. The gist of the method: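 High-content imaging of phospho-c-Jun immunostaining (with Hoechst nuclear identification) after a 1 h exposure of HepG2 cells to 10 concentrations from 0.39 to 200 uM, final DMSO 0.5%. Fitted bidirectionally against DMSO.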

A short description of test [9]: APR_HepG2_NuclearSize_24hr: Apredica 24-hour HepG2 Assay for Nuclear Size (AID 2282907). The following applies: high-content imaging, actives raise or lower the signal. The gist of the method: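 After fixation and permeabilization, 24-hr-treated HepG2 cells were stained with Hoechst 33342 and imaged on an ArrayScan (20x). Doses spanned 0.39–200 uM in duplicate. Nuclear diameter changes in either direction were fitted relative to 0.5% DMSO controls.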

Test [10] in a line: APR_HepG2_CellLoss_24hr: Apredica 24-hour HepG2 Assay for Cell Loss (AID 2282908). The following applies: high-content imaging. The gist of the method:
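Duplicate wells received compound at ten concentrations (0.39–200 uM; final DMSO 0.5% v/v). After fixation with formaldehyde, nuclei stained with Hoechst 33342 were imaged at 20x. Loss or gain of cell count was fitted relative to DMSO controls.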

The nature of test [11]: APR_HepG2_MicrotubuleCSK_24hr: Apredica 24-hour HepG2 Assay for Microtubule CSK Stabilty (AID 2282909). The following applies: HepG2 microtubule cytoskeleton imaging, actives raise or lower the signal. The method in brief:
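Microtubule stability is scored from tubulin immunofluorescence in fixed HepG2 cells imaged at 20x. Cells receive ten compound concentrations up to 200 uM for 24 h; taxol and DMSO serve as positive and negative controls.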

The nature of test [12]: APR_HepG2_MitoticArrest_24hr: Apredica 24-hour HepG2 Assay for Mitotic Arrest (AID 2282910). The note with it: high-content imaging, actives raise or lower the signal. The method in brief: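 HepG2, 24 hr dosing, 0.39–200 uM, 0.5% DMSO final. Formaldehyde-fixed, Triton-permeabilised, anti-phospho-histone H3 plus Hoechst. ArrayScan imaging at 20x; bidirectional fit vs DMSO baseline.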

Test [13] is described as follows: APR_HepG2_MitoMembPot_24hr: Apredica 24-hour HepG2 Assay for Mitochondrial Membrane Potential (AID 2282911). The note with it: imaging, actives raise or lower the signal. The gist of the method: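 Mitochondrial membrane potential imaged via MitoTracker Red CMXRos (250 nM, 30 min pre-fixation) in fixed HepG2 cells with Hoechst nuclear identification. Ten concentrations 0.39–200 uM, 24 h treatment, 0.5% DMSO; CCCP as positive control.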

A short description of test [14]: APR_HepG2_MitoMass_24hr: Apredica 24-hour HepG2 Assay for Mitochondrial Mass (AID 2282912). The note with it: high-content imaging, actives raise or lower the signal. The gist of the method: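 Readout: fluorescence of MitoTracker Red CMXRos (250 nM, added 30 min pre-fixation) in fixed HepG2 cells imaged by HCS. Exposure lasted 24 hr at 0.39–200 uM; increases and decreases were both fitted relative to DMSO.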

Test [15] in a line: APR_HepG2_CellCycleArrest_72hr: Apredica 72-hour HepG2 Assay for Cell Cycle Arrest (AID 2282914). The note with it: high-content imaging, actives raise or lower the signal. The gist of the method: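 Read-out: nuclear DNA content from Hoechst 33342 high-content imaging (20x, six fields/well) after 3.7% formaldehyde fixation, fitted bidirectionally against DMSO. Treatment was 72 h in HepG2, ten concentrations 0.39–200 uM, duplicate, 0.5% DMSO.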

Test [16] in a line: APR_HepG2_CellLoss_72hr: Apredica 72-hour HepG2 Assay for Cell Loss (AID 2282915). The following applies: high-content imaging. The gist of the method: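 HepG2 cells exposed 72 h to compound at 0.39–200 uM (10 concentrations, duplicate) in 0.5% DMSO. Fixed with 3.7% formaldehyde and Hoechst 33342-stained. Imaged at 20x; nuclear count gives cell number, fitted bidirectionally versus DMSO.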

A short description of test [17]: APR_HepG2_p53Act_1hr: Apredica 1-hour HepG2 Assay for p53 Activation (AID 2282671). The following applies: high-content imaging, actives raise or lower the signal. The gist of the method:
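After 1 h exposure (0.39–200 uM, 0.5% DMSO final, duplicates), fixed HepG2 cells were labelled with anti-p53 antibody plus Hoechst nuclear stain. Fluorescence quantified by automated 20x imaging; changes fitted in both directions against DMSO.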

The nature of test [18]: APR_HepG2_MitoticArrest_1hr: Apredica 1-hour HepG2 Assay for Mitotic Arrest (AID 2282672). The note with it: high-content imaging, actives raise or lower the signal. The gist of the method: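 Ten-point concentration series (0.39 to 200 uM, duplicates, 0.5% v/v DMSO) applied to human HepG2 liver cells for 1 hr. High-content imaging of phospho-histone H3 and Hoechst-stained nuclei after fixation and permeabilization; DMSO-normalised bidirectional fit.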

The nature of test [19]: APR_HepG2_p53Act_24hr: Apredica 24-hour HepG2 Assay for p53 Activation (AID 2282913).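 Note: p53 protein immunofluorescence averaged per cell in HepG2 with Hoechst nuclei.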 The note with it: high-content imaging, actives raise or lower the signal. The method in brief:
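Fluorescence imaging of formaldehyde-fixed HepG2 cells labelled for p53 and with Hoechst, 24 h after dosing (0.39–200 uM, duplicate wells, 0.5% v/v DMSO). Signal fitted in both directions relative to DMSO.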

Active and inactive are the calls of the source. Rule for the calls: active = hit-call score of the fitted dose curve at least 0.9, where 1 is the maximum; inactive = score below 0.9.

For `Nc1c(Cl)cc([N+](=O)[O-])cc1Cl`, the call in [1], in test [2], in test [3], in [4], in test [5] and in [6] was inactive. Moreover, the result in test [7], in test [8], in test [9], in [10], in [11] and in test [12] was inactive. Moreover, the compound was classed as inactive in test [13], in test [14] and in test [15]. Moreover, in test [16], the AC50 was 95.3 µM (active).
With `CCOP(=O)(OCC)Oc1cc(C)nc(C(C)C)n1`, the outcome in test [1], in test [2], in test [17], in [18], in test [4] and in [6] was inactive. For the same compound, the result in test [7], in test [8], in test [9], in [10], in test [11] and in [12] was inactive. In addition, the result in test [13], in test [14], in test [19], in [15] and in [16] was inactive.
On to `CCc1cnc(C2=NC(C)(C(C)C)C(=O)N2)c(C(=O)O)c1` (configuration not stated), for which the outcome in test [1], in test [2], in [5], in test [6], in [7] and in test [8] was inactive. In addition, the compound was classed as inactive in test [9], in test [10], in test [11], in [12], in [13] and in [14]. Besides, the result in test [15] and in test [16] was inactive.
For the compound `CSc1nnc(C(C)(C)C)c(=O)n1N`, the compound was called inactive in test [1], in test [2], in test [5], in [6], in [7] and in test [8]. Further, the compound was called inactive in test [9], in [10], in [11], in test [12], in [13] and in test [14]. Besides, the compound was called inactive in test [19], in [15] and in test [16].
Consider `CC1(C(=O)Nc2ccc(O)c(Cl)c2Cl)CCCCC1`, for which the compound was called inactive in test [1], in test [2], in [3], in test [18], in test [6] and in test [7]. In addition, the result in test [8], in test [9], in test [10], in test [12], in [13] and in [14] was inactive. The compound was classed as inactive in [19] and in test [15]. Also, the AC50 in [11] is 94 µM (active); in test [16], 71.2 µM (active).
Regarding `CCOP(=S)(OCC)SCCSCC`, the compound was classed as inactive in test [1], in test [2], in [3], in test [4], in test [6] and in [7]. Further, the compound was called inactive in [8], in test [9], in test [10], in [11], in test [12] and in test [13]. Besides, the outcome in test [14], in test [19], in test [15] and in test [16] was inactive.
Turning to `CSc1nc(NC(C)C)nc(NC(C)C)n1`, the call in test [1], in test [2], in test [17], in [18], in [5] and in test [6] was inactive. Moreover, the compound was called inactive in test [7], in test [8], in [9], in [10], in [11] and in test [12]. The call in [13], in [14], in [19], in [15] and in test [16] was inactive.
In the case of `CCOP(=O)(SC(C)CC)N1CCSC1=O` (configuration not stated), the outcome in [1], in [2], in test [3], in [18], in test [5] and in test [6] was inactive. In addition, the call in [7], in [8], in [9], in [10], in test [11] and in test [12] was inactive. In addition, the outcome in [13], in test [14], in test [15] and in test [16] was inactive.

Source of the values: PubChem BioAssay (EPA / NIEHS).
